Results filed as inconclusive are left out. Active and inactive are the calls of the source. Calls follow the shape of the dose curve; as a rule, active = well fitted curve in the direction sought with a large enough effect; inconclusive = small, poorly fitted or top-dose-only effect, or another doubt; inactive = no such curve, though single readings can be large; an effect the other way counts as inactive or inconclusive.
What was measured:
[1] = system: NIH3T3; test: qHTS assay to identify novel small-molecules to repurpose for Merkel cell carcinoma treatment (AID 1296009); conditions: MCC and control cell lines, CellTiter-Glo viability, 72 h; series mostly up to 44.8 µM; also: nearly all actives have a fitted effect of over 60% in size
Outline: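 Cell viability measured by CellTiter-Glo following 72 hr compound treatment at 37 degree celsius, with NPC and MIPE libraries tested in 8- and 11-point concentration series.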

[2] = system: C33A; test: Primary qHTS to identify gynecologic anti-cancer compounds using libraries of approved drugs and bioactive compounds (AID 1345084); conditions: Gynecologic cancer cell panel viability, ATPlite luminescence, 48 h; series mostly up to 57.5 µM; also: nearly all actives have a fitted effect of over 55% in size; also: potency is read from the fitted curve at half-maximal effect; as to activity change, negative = cytotoxicity: % is scaled to controls: 0 for no effect and ±100 for the full control effect
Outline: (§1)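 Luminescence from the ATPlite ATP-monitoring reagent indicates viable cell number; lower signal means cytotoxicity. Cells received compound 16 h after seeding and were exposed for 48 h across five concentrations.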

[3] = system: CASKI; test: as above; conditions: Gynecologic cancer cell panel viability, ATPlite luminescence, 48 h; series mostly up to 57.5 µM
Outline: as §1

[4] = system: Es-2; test: as above; conditions: Gynecologic cancer cell panel viability, ATPlite luminescence, 48 h; series mostly up to 57.5 µM
Outline: as §1

[5] = system: HeLa; test: as above; conditions: Gynecologic cancer cell panel viability, ATPlite luminescence, 48 h; series mostly up to 57.5 µM
Outline: as §1

[6] = system: Hek293T; test: as above; conditions: Gynecologic cancer cell panel viability, ATPlite luminescence, 48 h, control line for the selectivity index; series mostly up to 57.5 µM
Outline: as §1

[7] = system: JEG-3; test: as above; conditions: Gynecologic cancer cell panel viability, ATPlite luminescence, 48 h; series mostly up to 57.5 µM
Outline: as §1

[8] = system: SKOV3; test: as above; conditions: Gynecologic cancer cell panel viability, ATPlite luminescence, 48 h; series mostly up to 57.5 µM
Outline: as §1

[9] = system: Tov-21-G; test: as above; conditions: Gynecologic cancer cell panel viability, ATPlite luminescence, 48 h; series mostly up to 57.5 µM
Outline: as §1

[10] = system: Tov112D; test: as above; conditions: Gynecologic cancer cell panel viability, ATPlite luminescence, 48 h; series mostly up to 57.5 µM
Outline: as §1

[11] = system: OV90; test: as above; conditions: Gynecologic cancer cell panel viability, ATPlite luminescence, 48 h; series mostly up to 57.5 µM
Outline: as §1

[12] = system: PA-1; test: as above; conditions: Gynecologic cancer cell panel viability, ATPlite luminescence, 48 h; series mostly up to 57.5 µM
Outline: as §1

[13] = system: CAOV3; test: as above; conditions: Gynecologic cancer cell panel viability, ATPlite luminescence, 48 h; series mostly up to 57.5 µM
Outline: as §1

CCC(C)C1NC(=O)C(Cc2ccccc2)NC(=O)C(CCCCCC(=O)C(O)CO)NC(=O)C2CCCCN2C1=O (stereo unspecified)
inactive: Potency [1] | Potency [2] | Potency [3] | Potency [4] | Potency [5] | Potency [6] | Potency [7] | Potency [8] | Potency [9] | Potency [10]

C=CC(C)(C)c1[nH]c2ccccc2c1C[C@@H]1NC(=O)[C@H](C)NC1=O
inactive: Potency [1] | Potency [2] | Potency [3] | Potency [4] | Potency [5] | Potency [6] | Potency [7] | Potency [11] | Potency [12] | Potency [8] | Potency [9] | Potency [10]

COc1cc(F)c(C(C)C)cc1-c1ccc(C(F)(F)F)cc1CN1C(=O)OC(c2cc(C(F)(F)F)cc(C(F)(F)F)c2)C1C (stereo unspecified)
inactive: Potency [1] | Potency [2] | Potency [3] | Potency [4] | Potency [5] | Potency [6] | Potency [7] | Potency [11] | Potency [12] | Potency [9] | Potency [10]

COc1ccccc1N1CCN(CC(C(=O)NC(C)(C)C)c2ccccc2)CC1 (stereo unspecified)
inactive: Potency [1] | Potency [13] | Potency [3] | Potency [4] | Potency [5] | Potency [6] | Potency [7] | Potency [11] | Potency [12] | Potency [8] | Potency [9] | Potency [10]

C/C=C(/C)C(=O)O[C@H]1C=C(CO)C(=O)[C@H](OC(=O)/C(C)=C/CO)[C@H]1C(C)C
active: Potency [2] 10 µM | Potency [13] 11.2 µM

CCn1c(-c2nonc2N)nc2c(C#CC(C)(C)O)ncc(OCC3CCCNC3)c21 (stereo unspecified)
inactive: Potency [1] | Potency [4] | Potency [5] | Potency [7] | Potency [10]
active: Potency [12] 28.2 µM

C/C=C/[C@@H]1C=C[C@@H]2C[C@H](C)CC[C@H]2[C@]1(C)/C(O)=C1/C(=O)[C@@H](CO)N(C)C1=O
inactive: Potency [1] | Potency [13] | Potency [3] | Potency [4] | Potency [5] | Potency [6] | Potency [7] | Potency [11] | Potency [12] | Potency [8] | Potency [9] | Potency [10]

CO[C@H]1[C@@H](O)[C@H](O[C@H]2CC[C@@]3(C)C(CCC4C3CC[C@]35COC6(COC(=O)C6)C3CCC45O)C2)O[C@@H](C)[C@@H]1OC1OC(CO)C(OC2OC(CO)C(O)C(O)C2O)C(O)C1O (stereo partly specified)
active: Potency [10] 2.82 µM
inactive: outcome [1] inactive [at 9.27 µM] | activity change, negative = cytotoxicity [13] -7.69% [at 11.6 µM] | activity change, negative = cytotoxicity [3] -2.83% [at 11.6 µM] | activity change, negative = cytotoxicity [6] -29.3% [at 11.6 µM] | activity change, negative = cytotoxicity [7] 18.5% [at 11.6 µM] | activity change, negative = cytotoxicity [11] 16.3% [at 11.6 µM]

Cc1ccc(C(C)C)c(O[C@@H]2O[C@H](CO)[C@@H](O)[C@H](O)[C@H]2O)c1
inactive: Potency [2] | Potency [13] | Potency [3] | Potency [4] | Potency [5] | Potency [6] | Potency [7] | Potency [11] | Potency [12] | Potency [8] | Potency [9]

C/C=C(\C)[C@@H]1C(C)=C[C@@H]2[C@H]([C@@H]1/C=C/C=C/C(=O)O)[C@@H](C)CC[C@@H]2O
inactive: Potency [2]

COC(=O)c1cc2c(C(F)(F)F)cc(-c3ccccc3)cc2n1O
inactive: Potency [1] | Potency [2] | Potency [3] | Potency [4] | Potency [5] | Potency [6] | Potency [7] | Potency [11] | Potency [12] | Potency [8] | Potency [9] | Potency [10]

COC1CC(O[C@H]2CC[C@]3(C)C4CC[C@]5(C)C(C6=CC(=O)OC6)=CCC56OC46CC[C@@H]3C2)OC(C)C1O[C@@H]1O[C@H](CO[C@@H]2O[C@H](CO)[C@@H](O)[C@H](O)[C@H]2O)[C@@H](O)[C@H](O)[C@H]1O (stereo partly specified)
active: Potency [2] 2.82 µM | Potency [4] 3.16 µM | Potency [5] 3.55 µM | Potency [6] 2.82 µM | Potency [12] 3.98 µM | Potency [8] 3.16 µM | Potency [9] 2.24 µM | Potency [10] 2 µM
inactive: outcome [1] inactive [at 9.27 µM] | activity change, negative = cytotoxicity [3] -27.8% [at 11.6 µM]

CC1(C)CCC(C)(C)c2cc(C#Cc3ccc(C(=O)O)cc3)ccc21
inactive: Potency [1] | Potency [2] | Potency [13] | Potency [4] | Potency [5] | Potency [6] | Potency [7] | Potency [11] | Potency [12] | Potency [9] | Potency [10]

CC(OC1OCCN(Cc2n[nH]c(=O)[nH]2)C1c1ccc(F)cc1)c1cc(C(F)(F)F)cc(C(F)(F)F)c1 (stereo unspecified)
inactive: Potency [2] | Potency [13] | Potency [3] | Potency [4] | Potency [5] | Potency [6] | Potency [7] | Potency [11] | Potency [12] | Potency [8] | Potency [9]

C[C@@H]1C[C@H](C)CN(CCC(=O)Nc2ccc(Br)cc2)C1
inactive: Potency [2] | Potency [13] | Potency [3] | Potency [4] | Potency [5] | Potency [6] | Potency [7] | Potency [11] | Potency [12] | Potency [8] | Potency [9]

O=C(Nc1ncc([N+](=O)[O-])s1)c1ccccc1O
inactive: Potency [1] | Potency [2] | Potency [13] | Potency [3] | Potency [5] | Potency [6] | Potency [7] | Potency [11] | Potency [12] | Potency [8] | Potency [9] | Potency [10]

From PubChem BioAssay (NCATS)
